Data from ChEMBL document CHEMBL3433997, “St. Jude Leishmania screening dataset” (2016).

Tests used:
Assay type in all cases: functional
[1] = molecular target: Solute carrier family 2, facilitated glucose transporter member 1 (Homo sapiens) (UniProt P11166); experiment: ST_JUDE_LEISH: Cytotoxicity at 2uM final concentration against transgenic Leishmania Mexicana promastigotes LmGLUT1 that are glucose transport deficient and complemented with the human glucose transporter GLUT1. Activity is measured by DNA content using SYBR green in vitro
Sequence of Solute carrier family 2, facilitated glucose transporter member 1 (Homo sapiens) (P11166 whole entry): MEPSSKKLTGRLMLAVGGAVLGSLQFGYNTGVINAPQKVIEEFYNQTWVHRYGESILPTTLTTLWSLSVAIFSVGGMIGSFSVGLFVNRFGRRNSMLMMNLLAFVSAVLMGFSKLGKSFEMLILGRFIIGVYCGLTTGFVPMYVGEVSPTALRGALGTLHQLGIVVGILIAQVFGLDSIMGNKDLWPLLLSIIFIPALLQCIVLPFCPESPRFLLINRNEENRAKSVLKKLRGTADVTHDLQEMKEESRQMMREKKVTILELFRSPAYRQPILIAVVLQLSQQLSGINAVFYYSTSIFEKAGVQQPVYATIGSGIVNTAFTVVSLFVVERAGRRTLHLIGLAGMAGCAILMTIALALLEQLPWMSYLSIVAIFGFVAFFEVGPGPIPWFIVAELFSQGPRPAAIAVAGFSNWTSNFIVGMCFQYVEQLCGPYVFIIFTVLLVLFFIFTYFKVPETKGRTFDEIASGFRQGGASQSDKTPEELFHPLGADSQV

[2] = molecular target: Hexose transporter 1 (Plasmodium falciparum) (UniProt O97467); experiment: ST_JUDE_LEISH: Cytotoxicity at 2uM final concentration against transgenic Leishmania Mexicana promastigotes LmPfHT that are glucose transport deficient and complemented with the Plasmodium falciparum hexose transporter. Activity is measured by DNA content using SYBR green in vitro
[3] = molecular target: Glucose transporter (Leishmania mexicana) (UniProt O61059); experiment: ST_JUDE_LEISH: Cytotoxicity at 2uM final concentration against transgenic Leishmania Mexicana promastigotes LmGT2 that are glucose transport deficient and complemented with the L. Mexicana glucose transporter 2. Activity is measured by DNA content using SYBR green in vitro

| SMILES | inhibition [1] | inhibition [2] | inhibition [3] |
| --- | --- | --- | --- |
| CS(=O)(=O)c1ccc2nc(NC(=O)c3csnn3)sc2c1 | 3.22% | 3.89% | 4.47% |
| O=C(C=Cc1ccc(Cl)c(Cl)c1)NCCCCCN1CCC(c2n[nH]c3ccccc23)CC1 | 1.5% | 2.15% | 1.44% |
| Cc1ccc2[nH]c(-c3ccccc3Nc3ccnc4cc(-c5nccs5)ccc34)nc2c1 | 1.04% | 4.44% | 1.35% |
| O=C(Nc1cccc(-c2ccc(-c3nc4cc(C(F)(F)F)ccc4[nH]3)s2)c1)c1ccncc1 | 8.37% | 8.56% | 7.24% |
| O=C(c1ccc(Br)o1)N1N=C(c2cccs2)CC1c1ccc(Br)cc1 (stereo not drawn) | 5.77% | 7.79% | 3.94% |
| COc1ccc(CNCc2ccsc2)cc1-c1ccc(S(=O)(=O)NCCN2CCCC2)s1 | 8.12% | 8.67% | 5.77% |
| O=C(NCC1CCC(C(=O)NCc2cccc3ccccc23)CC1)c1ccc(O)c(-c2ccc(Cl)c(Cl)c2)c1 (stereo not drawn) | 5.23% | 3.37% | 4.73% |
| O=C(Nc1ccc(N2CCCN(Cc3cccc(F)c3)CC2)cc1)c1ccc(F)cc1 | 4.73% | 5.55% | 5.51% |
| CC1=C(C(=O)Nc2ccc(Cl)cc2)C(c2ccncc2)n2nc(C(F)(F)F)nc2N1 (stereo not drawn) | 3.72% | 2.96% | -2.29% |
| Nc1nc(N)c2c(ccn2Cc2cc3c(cc2Cl)OCO3)n1 | 4.12% | 2.86% | 10.5% |
| COc1cccc(C(=O)C2CC2CN(C)CC(O)c2cc(C)c(OC)cc2C)c1 (stereo not drawn) | 1.05% | -1.24% | 0.15% |
| CC(=O)Nc1cccc(C(=O)Nc2cccc(-c3ccc(-c4nc5cc(C(F)(F)F)ccc5[nH]4)s3)c2)c1 | 0.34% | 0.52% | 0.89% |
| Cc1ccc(NC(=O)c2cn(-c3ccccc3)nc2-c2ccc(F)cc2)cc1[N+](=O)[O-] | 4.38% | 3.28% | 1.86% |
| Nc1n[nH]c(-c2ccccc2Nc2ccnc3cc(-c4nccs4)ccc23)n1 | 1.03% | 0.07% | -0.15% |
| O=C(/C=C/c1ccc([N+](=O)[O-])cc1)N1CCC(NS(=O)(=O)c2cccc(C(F)(F)F)c2)CC1 | 3.4% | 3% | 0.97% |
| O=C(NCCCCN1CCC(c2ccc3c(c2OCC(O)c2ccc(Cl)cc2)CCCC3)CC1)c1ccc(-c2ccc(C(F)(F)F)cc2)cc1 (stereo not drawn) | 0.65% | 1.49% | 0.85% |
| Cc1cc(=NN=Cc2cccc(F)c2)c2ccc(F)cc2[nH]1 | 10.5% | 7.85% | 7.27% |
| COc1ccc2c(c1CCNCCCCNCCc1c(OC)ccc3c1CCCC3)CCCC2 | 47.3% | 61.4% | 52.9% |
| O=C(/C=C/c1ccc(Cl)cc1)NCCCCCN1CCC(C(=O)Nc2ccc(Cl)c(Cl)c2)CC1 | -0.38% | -2.11% | -0.64% |
| Cc1cc(Cl)ccc1NC(=O)Nc1ccc2nccc(N3CCN(C)CC3)c2c1 | 3.07% | 6.28% | 5.6% |
| Cc1cccc2nc(-c3cccc(-c4ccc(C(=O)NCc5nccn5C)cc4)c3)[nH]c12 | 1.94% | 3.7% | 1.69% |
| COc1ccc(S(=O)(=O)NC2CCN(CCCOc3ccnc4cc(Cl)ccc34)C2)cc1OC (stereo not drawn) | 3.41% | 3.81% | 2.88% |
| CCC[C@@H](C(=O)NCCc1cccc(OC)c1)N1C(=O)c2c(ccc(OC)c2OC)C1C(=O)Nc1c(C)cccc1C (stereo partly drawn) | 0.5% | 0% | 0.1% |
| COc1ccc(C(F)(F)F)cc1N1CCN(CCCCNC(=O)c2ccc(NC(=O)c3ccc(Cl)cc3)cc2)CC1 | 0.14% | 1.22% | -0.38% |

| SMILES | inhibition [1] | inhibition [2] | inhibition [3] |
| --- | --- | --- | --- |
| CC(C)Nc1cc(C(=O)N[C@@H](Cc2ccccc2)[C@H](O)CNCc2cccc(C(F)(F)F)c2)c(F)c(N2CCCCS2(=O)=O)c1 | 7.12% | 6.09% | 7.07% |
| CN(CCCCNC(=O)c1cc2ccccc2[nH]1)C1CC2(CCN(C(=O)OC(C)(C)C)CC2)c2ccccc21 (stereo not drawn) | -1.12% | -1.35% | -1.2% |
| COc1ccccc1CCNc1nc(C)cc(N[C@@H](CC(C)C)C(=O)Nc2ccccc2)n1 | 4.84% | 6.02% | -0.58% |
| O=c1ccc2ncc(Cl)c3c2n1CC3CN1CCC(NCc2cc3c(cn2)OCCO3)CC1 (stereo not drawn) | 8.8% | 14.5% | 5.05% |
| Brc1ccc(Nc2ccnc3cc(-c4nccs4)ccc23)cc1Oc1ccnc2cc(-c3nccs3)ccc12 | 1.77% | 2.1% | -0.86% |
| CC1(C)NC(N)=NC(=N)N1OCCOc1ccc(Cc2ccccc2)cc1 | 1.41% | 0.91% | 0.68% |
| CCc1cn2c3c(cc(C(=O)N[C@@H](Cc4cccc(Cl)c4)[C@H](O)CNC4CCCCC4)cc13)N(C)S(=O)(=O)CC2 | -0.29% | 1.09% | -0.36% |
| CCNC(=O)N1CCc2ccc(Oc3nc(NCc4ccccc4OC)ncc3C)cc2CC1 | 5.14% | 6.01% | 2.64% |
| CCCNC(=O)c1cncc(-c2cccc(CNC3Cc4ccccc4C3)c2)c1 | -1.27% | -1.42% | -1.3% |
| O=C(Nc1ccc(-c2ccc(-c3nc4ccccc4[nH]3)s2)cc1)Nc1ccsc1 | 0.72% | -0.46% | 4.17% |
| COc1ccc(-c2ccc(NC(=O)c3cccc(Cl)c3)c(F)c2)cc1CNC(C)C | 9.29% | 7.16% | 4.55% |
| COc1ccc(NC(=O)NC2CCN(c3ccnc4cc(Cl)ccc34)C2)cc1 (stereo not drawn) | 4.89% | 2.85% | 1.86% |
| Cc1ccc(Cn2ncc(N3CC(C)NC(C)C3)c(Cl)c2=O)cc1NC(=O)Nc1ccc(-c2ccccc2)cc1 (stereo not drawn) | 14.6% | 13.9% | 13.6% |
| CCCC(C)NC(=O)c1cnn(-c2ccc(C(C)(C)C)cc2)c1OCc1ccc(Br)cc1 (stereo not drawn) | 4.76% | 6.02% | 5.11% |
| O=C(NCCCN1CCN(c2cccc(Cl)c2)CC1)c1ccc(-c2nc3cc(Cl)c(Cl)cc3[nH]2)c(F)c1 | 3.57% | 1.4% | 1.68% |
| O=C(/C=C/c1ccc(Cl)c(Cl)c1)N1CCC(CCN2CCC(c3c[nH]c4cc5c(cc34)OCO5)CC2)CC1 | 0.05% | 0.01% | -0.27% |
| O=C(NCc1ccc(Cl)c(Cl)c1)c1ccc(C2CCCN(Cc3ccc4[nH]cnc4c3)C2)cc1 (stereo not drawn) | 5% | 9.77% | 6.17% |
| O=C(NOCCCCOc1ccc(Cl)c(Cl)c1)c1ccccc1 | -2.66% | -2.61% | -1.29% |
| CCc1c(C)nc(-n2nc(C)cc2NC(=O)CC(c2ccccc2)c2ccccc2)[nH]c1=O | -2.32% | -2.23% | -4.35% |
| Fc1cc(Cl)ccc1Nc1ccnc2cc(-c3ccc(CN4CCOCC4)o3)ccc12 | 20.6% | 52.9% | 43.6% |
| O=C(NCCc1ccccc1)c1cc(-c2cccnc2)cnc1NCC1CC1 | 3.62% | 6.01% | 1.98% |
| Clc1ccc(CNc2nc(NCCc3c[nH]cn3)nc(Nc3ccc4c(c3)OCO4)n2)cc1 | 2.28% | 2.3% | 3.66% |
| O=C(N[C@@H](CC1CCCCC1)C(=O)NC1CC1)c1ccc(O)c(-c2cccc(C(F)(F)F)c2)c1 | 3.48% | 2.6% | 3.88% |
| Cc1cc2nc(-c3ccc(/C=C/C(=O)NC4CCN(Cc5ccccc5)CC4)cc3)[nH]c2cc1C | 0.58% | -0.75% | -2.3% |

| SMILES | inhibition [1] | inhibition [2] | inhibition [3] |
| --- | --- | --- | --- |
| Nc1nc(N)c2c(Cc3ccccc3)cccc2n1 | 0.09% | 4.13% | 2.02% |
| CC(C)c1sc(N2CCN(C)CC2)nc1C(=O)NCCc1cccc(Cl)c1 | 6.7% | 3.42% | 3.93% |
| O=C(Nc1cccc(-c2ccc(CN3CCCC3)cc2)c1)c1cccc(F)c1 | -0.49% | 1.18% | 0.62% |
| c1ccc(Oc2ccc(Nc3ccnc4cc(-c5ccc(CNCCN6CCOCC6)o5)ccc34)cc2)nc1 | 2.93% | 2.52% | 2.3% |
| COc1cccc(NC(=O)Nc2cc(C)nc3ccccc23)c1 | 4.17% | 3.94% | 2.43% |
| CCCC(C)NC[C@@H](O)[C@H](Cc1ccccc1)NC(=O)c1cc(C2CCCC2)cc(N2CCCCS2(=O)=O)c1 (stereo partly drawn) | 3.4% | 3.66% | 2.98% |
| Cc1c(CNCCCNc2cc(=O)c3ccccc3[nH]2)sc(C(F)F)c1Br | -0.36% | -0.4% | -1.09% |
| Cc1cc(C(=O)CN2C(=O)NC(C)(c3ccc4ccccc4c3)C2=O)c(C)n1Cc1ccco1 (stereo not drawn) | -0.27% | -1.11% | -4.18% |
| C[C@H](N[C@H]1CCCc2c1[nH]c1ccc(Br)cc21)c1ccccc1 | 2.46% | 0.78% | 0.74% |
| CCCn1c(=N)c(C(=O)NCCc2ccccc2)cc2c(=O)n3cccc(C)c3nc21 | 5.16% | 7.01% | 2.32% |
| CO/C(=C\C=C\c1cc2cc(Cl)ccc2[nH]1)C(=O)NCCCN1CCN(c2cc(Cl)ccc2OC)CC1 | 1.52% | 1.33% | -1.6% |
| CCCNCc1ccc(-c2ccc(CNC3Cc4ccccc4C3)cc2)nc1 | -0.04% | 2.5% | 1.53% |
| Cc1cc(-c2ccc(NC(=O)Nc3ccc4nccc(N5CCN(C)CC5)c4c3)cc2C)cc(C)n1 | 7.15% | 5.84% | 8.51% |
| Brc1cc(CNCCCNc2nc3ccccc3[nH]2)sc1Br | 6.22% | 9.1% | 6.32% |
| COc1ccc(CCCON2C(=N)N=C(N)NC2(C)C)cc1 | 16.7% | 23% | 18% |
| Cc1ccc(O)cc1Nc1ccnc2cc(-c3csc(CNCCN4CCOCC4)n3)ccc12 | 1.41% | 0.86% | 1.37% |
| c1ccc(Oc2ccc(Nc3ccnc4cc(-c5ccc(CN6CCOCC6)o5)ccc34)cc2)nc1 | -1.57% | -1.03% | -0.13% |
| CN1CCN(c2cc(-c3cccc(C(F)(F)F)c3)nc(-c3ccncc3)n2)CC1 | 2.69% | 4.44% | -2.16% |
| NC(=O)c1ccc(NCC(=O)Nc2cccc(-c3cccc(-c4nc5cc(C(F)(F)F)ccc5[nH]4)c3)c2)cc1 | 3.23% | 3.6% | 1.91% |
| CC(=O)Nc1ncc(C(=O)Nc2ccc(-c3cccc(-c4nc5cc(F)ccc5[nH]4)c3)cc2)s1 | 6.62% | 7% | 6.95% |
| Nc1ncc(-c2ccc(F)c(Cl)c2)c(N)n1 | 1.16% | 4.76% | 1.32% |
| Cc1ccc(-n2nc(-c3ccccc3)c3cc(C(=O)NCCN)sc32)cc1 | -2.29% | -1.78% | -6.61% |
| CN1CCCN(Cc2cccc(-c3cccc(NC(=O)c4cccc(C#N)c4)c3)c2)CC1 | 12.8% | 11.4% | 10.3% |
